Results published in PubChem BioAssay (Tox21).
Several values for one entry are separate records, joined by “and”; a condition that tells them apart may be missing. Identical values can stand only once. Results filed as inconclusive are left out. A call without a number means that no potency is given here. Some compounds were tested as several samples or in several runs, with calls that do not always agree. Activity calls are given as the source filed them. Unless noted, calls come from the whole dose curve.

Key:
[1] = qHTS assay to identify small molecule antagonists of the sonic hedgehog signaling (Shh) pathway (AID 1259369); note: nearly all actives have a fitted effect of over 45% in size; note: potency is the fitted concentration of half-maximal effect
Procedure, shortened: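 For antagonist detection, the reporter line received test compounds together with conditioned medium, incubated 24hr at 37 C, 5% CO2, then luminescence was recorded following 30min room-temperature luciferase reagent incubation.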

[2] = target: Estrogen receptor beta (Homo sapiens) (UniProt Q92731); experiment: qHTS assay to identify small molecule agonists of the estrogen receptor beta (ER-beta) signaling pathway (AID 1259377; active = well fitted activation curve with a large enough effect in the signal ratio in the repeat runs, not every such curve was filed as active; the % refers to the signal ratio)
Procedure, shortened: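 ER-beta-UAS-bla HEK293T cells in medium with 2% charcoal-stripped FBS were exposed to compounds for 16 h at 37C. Beta-lactamase reporter activity was read as fluorescence after 2 h with LiveBLAzer B/G FRET substrate at room temperature.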

[3] = target: Estrogen receptor beta (Homo sapiens) (UniProt Q92731); experiment: qHTS assay to identify small molecule antagonists of the estrogen receptor beta (ER-beta) signaling pathway (AID 1259378; active = well fitted inhibition curve with a large enough effect in the signal ratio in the repeat runs, not every such curve was filed as active; the % refers to the signal ratio)
Procedure, shortened: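 ER-beta-UAS-bla HEK293T (GripTite) cells in 2% charcoal-stripped FBS medium were preincubated 6 hr at 37C, dosed with compound, then stimulated with 1 nM E2 (final) for 16 hr; beta-lactamase reporter read by B/G FRET fluorescence after 2 hr substrate loading.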

[4] = qHTS assay to identify small molecule agonists of the androgen receptor (AR) signaling pathway in the presence of an antagonist - cell viability counter screen (AID 1259379; active = well fitted curve in the direction sought with a large enough effect in the repeat runs; an effect the other way counts as inactive or inconclusive;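 note: MDA-kb2 human breast cancer cells carrying an MMTV luciferase reporter; series mostly up to about 92 µM; nearly all actives have a fitted effect of over 25% in size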)
Procedure, shortened: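 Seed MDA-kb2 at 3,000 cells/well; incubate 5 hr, 37C, 0% CO2. Add nilutamide to 3.0uM final, then pin compounds at 15 concentrations. Incubate 16 hr. Add CellTiter-Fluor at 15 hr, read fluorescence after 1 hr.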

[5] = qHTS assay to identify small molecule agonists of the estrogen receptor beta (ER-beta) signaling pathway - cell viability counter screen (AID 1259380; active = well fitted curve in the direction sought with a large enough effect in the repeat runs; an effect the other way counts as inactive or inconclusive; note: nearly all actives have a fitted effect of over 30% in size; note: potency is the fitted concentration of half-maximal effect)
Procedure, shortened: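 CellTiter-Glo read, 30 min RT, same wells as bla assay; cells ER-beta-UAS-bla HEK293T; 16 hr compound, 37C; medium 2% charcoal-stripped FBS.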

[6] = target: Androgen receptor (Homo sapiens) (UniProt P10275); experiment: qHTS assay to identify small molecule agonists of the androgen receptor (AR) signaling pathway in the presence of an antagonist (AID 1259381); note: nearly all actives have a fitted effect of over 15% in size
Procedure, shortened: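 Test compounds at 15 concentrations were incubated for 16hr with MDA-kb2 reporter cells in presence of 3.0uM nilutamide (final). Signal: ONE-Glo luciferase luminescence.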

[7] = qHTS assay to identify small molecule antagonists of the estrogen receptor beta (ER-beta) signaling pathway - cell viability counter screen (AID 1259382; active = well fitted curve in the direction sought with a large enough effect in the repeat runs; an effect the other way counts as inactive or inconclusive; note: nearly all actives have a fitted effect of over 55% in size; note: potency is the fitted concentration of half-maximal effect)
Procedure, shortened: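 In this multiplexed counter screen, cells were seeded at 2,000 per well in medium with 2% charcoal-stripped FBS and incubated 6 hr before compound and 1nM final E2 were added. Sixteen hours later, ATP-based luminescence reported viability.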

[8] = target: Estrogen receptor (Homo sapiens) (UniProt P03372); experiment: qHTS assay to identify small molecule agonists of the estrogen receptor alpha (ER-alpha) signaling pathway in the presence of an antagonist (AID 1259383); note: top concentration of the series differs between compounds; nearly all actives have a fitted effect of over 15% in size
Procedure, shortened: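 Stably transfected VM7Luc4E2 reporter cells, kept 5 days in charcoal-stripped serum, received ICI-182,780 at 10.0nM final before compound addition. Following 22hr incubation at 37C and 5% CO2, luciferase signal was read by luminescence.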

[9] = qHTS assay to identify small molecule agonists or antagonists of the thyroid stimulating hormone receptor (TSHR) signaling pathway - wild type cell line counter screen (AID 1259384)
Procedure, shortened: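 Wild-type HEK293 cells were plated 18 h at 37 C/5% CO2, pin-dosed with compound plus Ro20-1724 medium, held 30 min at room temperature, then given cAMP-d2 and anti-cAMP-cryptate; fluorescence was read after 1 h. Fifteen concentrations, triplicate.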

[10] = target: Thyrotropin receptor (Homo sapiens) (UniProt P16473); experiment: qHTS assay to identify small molecule antagonists of the thyroid stimulating hormone receptor (TSHR) signaling pathway (AID 1259385); note: nearly all actives have a fitted effect of over 20% in size
Procedure, shortened: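 TSHR-HEK293 cells were plated and held 18 h at 37C/5% CO2, then given compound plus Ro20-1724 and stimulated with TSH at 1.5 ng/mL final. After 30 min at room temperature, cAMP was detected with cAMP-d2/anti-cAMP-cryptate (1 h) by fluorescence.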

[11] = qHTS assay to identify small molecule agonists of the estrogen receptor alpha (ER-alpha) signaling pathway in the presence of an antagonist - cell viability counter screen (AID 1259386; active = well fitted curve in the direction sought with a large enough effect in the repeat runs; an effect the other way counts as inactive or inconclusive;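 note: series mostly up to about 92 µM; cells exposed to compounds for 22 h at 37 °C before the viability read; nearly all actives have a fitted effect of over 30% in size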)
Procedure, shortened: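 Viability counter screen using VM7Luc4E2 (full-length ER-alpha, four ERE-luciferase). The cells were treated with compounds alongside ICI-182,780 10.0nM for 22hr, and live-cell protease fluorescence was quantified with CellTiter-Fluor.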

[12] = target: Progesterone receptor (Homo sapiens) (UniProt P06401); experiment: qHTS assay to identify small molecule agonists of the progesterone receptor (PR) signaling pathway (AID 1346784); note: nearly all actives have a fitted effect of over 30% in size
Procedure, shortened: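 PR-UAS-bla HEK 293T cells (beta-lactamase reporter under UAS) in 2% charcoal-stripped FBS, dosed with 23 nL compound after 6 hr, incubated 16hr at 37C. LiveBLAzer B/G FRET substrate added, fluorescence read after 2 hours.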

[13] = target: Progesterone receptor (Homo sapiens) (UniProt P06401); experiment: qHTS assay to identify small molecule antagonists of the progesterone receptor (PR) signaling pathway (AID 1346795; active = well fitted inhibition curve with a large enough effect in the signal ratio in the repeat runs, not every such curve was filed as active; the % refers to the signal ratio; note: potency is the fitted concentration of half-maximal effect)
Procedure, shortened: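 PR-UAS-bla HEK293T cells with beta-lactamase reporter under UAS control, in 2% charcoal-stripped FBS, treated with compounds plus 1 nM promegestone (R5020, final) for 16 hr at 37C. Read-out: FRET beta-lactamase substrate fluorescence after 2 hr at room temperature.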

[14] = qHTS assay to identify small molecule agonists of the progesterone receptor (PR) signaling pathway - cell viability counter screen (AID 1346799); note: nearly all actives have a fitted effect of over 45% in size; note: potency is the fitted concentration of half-maximal effect
Procedure, shortened: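 Counter screen in the PR-UAS-bla HEK293T wells (2% charcoal-stripped FBS, 16 h compound exposure at 37 C) after the bla read. CellTiter-Glo added, 30 min at room temperature, luminescence read as cell viability.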

[15] = qHTS assay to identify small molecule antagonists of the TGF-beta/Smad signaling pathway - cell viability counter screen (AID 1346824; active = well fitted curve in the direction sought with a large enough effect in the repeat runs; an effect the other way counts as inactive or inconclusive; note: nearly all actives have a fitted effect of over 50% in size)
Procedure, shortened: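 SBE-bla HEK 293T cells were plated overnight at 37 C, then given compounds in DMSO plus TGF-beta1 (added as 0.25 ng/mL solution) for 5 hr. After the bla read, CellTiter-Glo was added to the same wells and luminescence read after 30 min at room temperature.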

[16] = qHTS assay to identify small molecule agonists of the TGF-beta/Smad signaling pathway - cell viability counter screen (AID 1346829; active = well fitted curve in the direction sought with a large enough effect in the repeat runs; an effect the other way counts as inactive or inconclusive; note: top concentration of the series differs between compounds; nearly all actives have a fitted effect of over 45% in size)
Procedure, shortened: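 Cytotoxicity counter screen: CellTiter-Glo luminescence (30 min, room temperature) measured in the SBE-bla HEK 293T reporter wells after 5 hr compound treatment at 37 C and the 2 hr substrate step.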

[17] = qHTS assay to identify small molecule agonists of the TGF-beta/Smad signaling pathway (AID 1346859; active = well fitted activation curve with a large enough effect in the signal ratio in the repeat runs, not every such curve was filed as active; the % refers to the signal ratio; note: series mostly up to about 77 µM)
Procedure, shortened: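 SBE-bla HEK293T cells plated overnight, then compound exposure for 5 h at 37 C. Beta-lactamase reporter read with LiveBLAzer B/G FRET substrate after 2 h at room temperature, fluorescence at 405 nm excitation, 460/530 nm emission.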

[18] = target: Thyrotropin-releasing hormone receptor (Homo sapiens) (UniProt P34981); experiment: qHTS assay to identify small molecule antagonists of the thyrotropin-releasing hormone receptor (TRHR) signaling pathway (AID 1346877; active = well fitted inhibition curve with a large enough effect in the repeat runs, not every such curve was filed as active; note: potency is the fitted concentration of half-maximal effect)
Procedure, shortened: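 Following an 18 h incubation at 37 °C and a 2 h calcium dye load, TRHR-HEK293 cells were exposed to compound (5 min, room temperature) and challenged with TRH, 1 nM final.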

[19] = target: Thyrotropin-releasing hormone receptor (Homo sapiens) (UniProt P34981); experiment: qHTS assay to identify small molecule agonists of the thyrotropin-releasing hormone receptor (TRHR) signaling pathway (AID 1346891); note: potency is the fitted concentration of half-maximal effect; for activation: series mostly up to about 58 µM
Procedure, shortened: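 HEK293 cells expressing TRHR plated 18 h at 37 C/5% CO2, calcium dye-loaded 2 h at 37 C, then compound added (agonist mode); kinetic calcium fluorescence read 3 min at 1 s intervals; 15 concentrations in triplicate.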

[20] = qHTS assay to identify small molecule antagonists of the progesterone receptor (PR) signaling pathway - cell viability counter screen (AID 1346798; active = well fitted curve in the direction sought with a large enough effect in the repeat runs; an effect the other way counts as inactive or inconclusive; note: nearly all actives have a fitted effect of over 50% in size; note: potency is the fitted concentration of half-maximal effect)
Procedure, shortened: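 PR-UAS-bla HEK293T cells, 3,000/well in 2% charcoal-stripped FBS medium, dosed with compounds plus R5020 agonist and incubated 16 h at 37C. Viability then measured in the same wells by CellTiter-Glo luminescence after 30 min at RT.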

Estrogen receptor (Homo sapiens), sequence (P03372 whole entry, looked up): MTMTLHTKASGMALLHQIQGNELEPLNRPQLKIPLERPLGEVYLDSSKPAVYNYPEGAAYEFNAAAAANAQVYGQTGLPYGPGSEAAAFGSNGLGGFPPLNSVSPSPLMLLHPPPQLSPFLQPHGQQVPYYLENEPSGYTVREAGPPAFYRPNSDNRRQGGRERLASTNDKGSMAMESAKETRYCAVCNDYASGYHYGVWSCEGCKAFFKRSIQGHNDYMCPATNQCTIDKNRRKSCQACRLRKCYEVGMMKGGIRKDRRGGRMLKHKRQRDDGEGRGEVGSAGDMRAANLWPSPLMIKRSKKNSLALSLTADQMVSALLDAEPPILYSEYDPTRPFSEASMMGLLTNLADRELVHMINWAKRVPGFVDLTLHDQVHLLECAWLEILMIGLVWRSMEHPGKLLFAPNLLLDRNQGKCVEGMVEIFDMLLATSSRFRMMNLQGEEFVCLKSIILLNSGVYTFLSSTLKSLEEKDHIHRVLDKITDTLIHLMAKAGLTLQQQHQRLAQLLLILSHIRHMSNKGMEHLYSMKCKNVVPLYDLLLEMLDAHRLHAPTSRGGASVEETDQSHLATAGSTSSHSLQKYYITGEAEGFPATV
Progesterone receptor (Homo sapiens), sequence (P06401 whole entry, looked up): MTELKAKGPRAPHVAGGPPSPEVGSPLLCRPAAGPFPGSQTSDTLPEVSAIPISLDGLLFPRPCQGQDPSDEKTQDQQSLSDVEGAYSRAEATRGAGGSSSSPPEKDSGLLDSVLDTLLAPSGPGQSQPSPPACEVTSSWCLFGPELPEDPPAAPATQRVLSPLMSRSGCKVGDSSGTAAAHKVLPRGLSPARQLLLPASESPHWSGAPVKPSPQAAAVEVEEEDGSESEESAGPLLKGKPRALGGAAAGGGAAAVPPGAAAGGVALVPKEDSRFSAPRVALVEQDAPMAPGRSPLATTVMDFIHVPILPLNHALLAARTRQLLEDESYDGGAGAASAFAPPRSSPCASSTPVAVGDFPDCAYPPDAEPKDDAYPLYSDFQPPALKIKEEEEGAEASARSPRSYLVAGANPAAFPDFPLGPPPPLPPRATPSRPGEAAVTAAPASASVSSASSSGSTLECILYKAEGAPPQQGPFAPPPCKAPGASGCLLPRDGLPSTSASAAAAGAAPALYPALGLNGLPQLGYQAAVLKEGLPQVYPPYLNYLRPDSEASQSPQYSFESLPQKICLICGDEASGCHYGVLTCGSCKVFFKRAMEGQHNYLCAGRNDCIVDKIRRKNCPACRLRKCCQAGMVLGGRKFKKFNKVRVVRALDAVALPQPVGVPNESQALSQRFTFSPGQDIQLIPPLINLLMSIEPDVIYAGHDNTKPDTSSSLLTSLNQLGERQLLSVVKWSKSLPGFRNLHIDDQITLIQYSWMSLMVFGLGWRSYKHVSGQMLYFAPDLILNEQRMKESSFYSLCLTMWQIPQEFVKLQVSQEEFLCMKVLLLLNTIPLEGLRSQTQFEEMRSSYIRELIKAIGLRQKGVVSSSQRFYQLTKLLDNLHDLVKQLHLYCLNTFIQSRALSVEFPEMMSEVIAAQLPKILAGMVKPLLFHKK
Thyrotropin receptor (Homo sapiens), sequence (P16473 whole entry, looked up): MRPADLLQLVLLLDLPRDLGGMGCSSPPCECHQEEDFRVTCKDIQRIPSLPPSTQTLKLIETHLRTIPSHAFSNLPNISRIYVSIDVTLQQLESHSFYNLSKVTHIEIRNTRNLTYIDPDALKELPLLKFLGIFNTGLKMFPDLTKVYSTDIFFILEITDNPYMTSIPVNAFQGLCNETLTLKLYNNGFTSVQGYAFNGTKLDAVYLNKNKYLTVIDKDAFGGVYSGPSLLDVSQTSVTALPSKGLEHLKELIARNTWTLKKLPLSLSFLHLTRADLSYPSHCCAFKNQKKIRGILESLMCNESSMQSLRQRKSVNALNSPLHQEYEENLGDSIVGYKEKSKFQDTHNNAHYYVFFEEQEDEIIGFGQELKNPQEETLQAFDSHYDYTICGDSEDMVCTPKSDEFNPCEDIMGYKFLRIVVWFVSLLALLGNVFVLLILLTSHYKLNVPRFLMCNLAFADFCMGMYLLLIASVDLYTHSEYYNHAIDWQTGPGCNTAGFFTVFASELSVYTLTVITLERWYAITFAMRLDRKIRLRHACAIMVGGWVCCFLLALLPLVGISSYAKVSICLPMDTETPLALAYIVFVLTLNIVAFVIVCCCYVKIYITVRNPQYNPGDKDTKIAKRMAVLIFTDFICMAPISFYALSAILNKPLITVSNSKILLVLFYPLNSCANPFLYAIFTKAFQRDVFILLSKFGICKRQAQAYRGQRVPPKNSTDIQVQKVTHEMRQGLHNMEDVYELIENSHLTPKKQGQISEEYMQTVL
Thyrotropin-releasing hormone receptor (Homo sapiens), sequence (P34981 whole entry, looked up): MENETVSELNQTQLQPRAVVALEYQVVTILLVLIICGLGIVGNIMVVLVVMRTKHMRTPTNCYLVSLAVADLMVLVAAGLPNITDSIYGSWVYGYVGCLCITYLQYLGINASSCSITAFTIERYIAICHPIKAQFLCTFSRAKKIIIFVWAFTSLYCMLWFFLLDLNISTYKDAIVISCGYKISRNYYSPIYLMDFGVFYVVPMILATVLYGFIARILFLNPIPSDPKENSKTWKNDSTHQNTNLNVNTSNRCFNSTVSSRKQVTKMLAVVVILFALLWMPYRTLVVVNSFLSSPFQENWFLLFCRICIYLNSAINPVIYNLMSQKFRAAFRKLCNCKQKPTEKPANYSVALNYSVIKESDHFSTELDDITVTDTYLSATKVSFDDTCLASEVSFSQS
Estrogen receptor beta (Homo sapiens), sequence (Q92731 whole entry, looked up): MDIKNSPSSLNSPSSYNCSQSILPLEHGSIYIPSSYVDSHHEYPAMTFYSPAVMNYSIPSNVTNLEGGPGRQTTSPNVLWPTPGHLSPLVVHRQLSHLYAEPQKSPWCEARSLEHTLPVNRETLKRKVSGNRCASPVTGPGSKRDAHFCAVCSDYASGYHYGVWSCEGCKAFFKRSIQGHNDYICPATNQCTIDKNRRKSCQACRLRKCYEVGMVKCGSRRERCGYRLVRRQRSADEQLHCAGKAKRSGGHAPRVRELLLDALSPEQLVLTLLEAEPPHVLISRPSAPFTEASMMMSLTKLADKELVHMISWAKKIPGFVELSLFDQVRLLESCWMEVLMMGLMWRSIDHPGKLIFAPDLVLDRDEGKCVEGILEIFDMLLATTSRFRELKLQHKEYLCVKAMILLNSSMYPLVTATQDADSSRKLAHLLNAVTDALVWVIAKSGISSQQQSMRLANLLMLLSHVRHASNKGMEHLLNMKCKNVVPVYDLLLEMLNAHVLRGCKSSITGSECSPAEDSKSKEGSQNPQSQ
Androgen receptor (Homo sapiens), sequence (P10275 whole entry, looked up): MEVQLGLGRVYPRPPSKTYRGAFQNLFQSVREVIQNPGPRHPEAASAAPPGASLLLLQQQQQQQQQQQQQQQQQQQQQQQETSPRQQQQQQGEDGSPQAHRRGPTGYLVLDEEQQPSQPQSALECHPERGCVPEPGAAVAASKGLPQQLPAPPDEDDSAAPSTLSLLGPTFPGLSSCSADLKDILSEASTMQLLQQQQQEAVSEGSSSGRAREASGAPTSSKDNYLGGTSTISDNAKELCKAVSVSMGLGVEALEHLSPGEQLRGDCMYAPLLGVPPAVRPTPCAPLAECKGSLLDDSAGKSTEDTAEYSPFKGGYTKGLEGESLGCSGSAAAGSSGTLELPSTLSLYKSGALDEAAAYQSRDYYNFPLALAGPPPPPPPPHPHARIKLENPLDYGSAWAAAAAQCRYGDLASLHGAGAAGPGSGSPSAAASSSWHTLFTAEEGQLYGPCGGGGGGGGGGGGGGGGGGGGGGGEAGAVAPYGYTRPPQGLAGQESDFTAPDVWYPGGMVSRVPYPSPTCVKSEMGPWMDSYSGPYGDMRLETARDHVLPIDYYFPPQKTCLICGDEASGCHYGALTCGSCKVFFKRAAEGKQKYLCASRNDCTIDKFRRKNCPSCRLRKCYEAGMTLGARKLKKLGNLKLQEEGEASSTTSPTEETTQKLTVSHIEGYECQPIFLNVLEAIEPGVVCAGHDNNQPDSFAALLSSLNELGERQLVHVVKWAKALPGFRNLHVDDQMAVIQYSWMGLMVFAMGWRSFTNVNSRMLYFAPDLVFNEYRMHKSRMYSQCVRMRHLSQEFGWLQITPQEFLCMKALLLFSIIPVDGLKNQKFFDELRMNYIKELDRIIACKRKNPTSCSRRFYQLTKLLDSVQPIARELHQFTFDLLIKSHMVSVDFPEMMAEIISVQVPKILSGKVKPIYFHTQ

SMILES | Potency [1] | outcome [2] | Potency [3] | Potency [4] | Potency [5] | Potency [6] | Potency [7] | Potency [8] | Potency [9] | Potency [10] | Potency [11] | Potency [12] | Potency [13] | Potency [14] | Potency [15] | Potency [16] | outcome [17] | Potency [18] | Potency [19] | Potency [20]
CC(C)CCOCc1ccccc1 | inactive | inactive | inactive | inactive | inactive | inactive | inactive | inactive | inactive | inactive | inactive | inactive | inactive | inactive | inactive | inactive | inactive | inactive | inactive | –
BrC1CCC(Br)C(Br)CCC(Br)C(Br)CCC1Br (configuration not stated) | 32.6 µM (active) | inactive | inactive | inactive | 30.5 µM (active) and 46.1 µM (active) | inactive | 54.3 µM (active) and 46.1 µM (active) | inactive | inactive | – | – | inactive | – | 30.5 µM (active) and 41.1 µM (active) | inactive | – | – | – | – | 54.3 µM (active) and 51.7 µM (active)
COC(=O)/C=C/c1ccccc1 | inactive and 21.7 µM (active) | inactive | inactive | inactive | inactive | – | inactive | inactive | inactive | – | inactive | inactive | inactive | inactive | inactive | inactive | inactive | inactive | inactive | inactive
CC(C)(C)c1cc(C(C)(C)C)c(O)c(C(C)(C)C)c1 | inactive | inactive | inactive | inactive | inactive and 48.6 µM (active) | – | inactive | inactive | inactive | inactive | inactive | inactive | inactive | inactive | inactive | inactive | inactive | inactive | inactive | inactive
O=C(O)Cn1cnnn1 | inactive | inactive | inactive | inactive | inactive | inactive | inactive | inactive | inactive | inactive | inactive | inactive | inactive | – | inactive | inactive | inactive | inactive | inactive | inactive
NC(=Nc1ccccc1)Nc1ccccc1 | 2.43 µM (active) | inactive | inactive | inactive | inactive | – | inactive | inactive | inactive | inactive | inactive | inactive | inactive | inactive | inactive | inactive | inactive | 10.1 µM (active) and inactive | 7.76 µM (active) and 15.1 µM (active) | inactive
CCOc1ccccc1C(N)=O | inactive | inactive | inactive | inactive | inactive | inactive | inactive | inactive | inactive | inactive | inactive | inactive | inactive and 26.6 µM (active) | inactive | inactive | inactive | inactive | inactive | inactive | inactive
